In the supplement of paper PMC10105736:

What was measured:
Experiment in all cases: MAPPIT interaction score (arbitrary units); higher = stronger binary interaction signal, active = hit call of the paper;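 active = MAPPIT score above the 99th percentile of random reference set scores in the same batch; inactive = at or below it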
CG15529 = conditions: MAPPIT configuration: N-C; pair source set: screen_4
CG15576 = conditions: MAPPIT configuration: N-N; pair source set: Curagen_low_conf
CG15728 = conditions: MAPPIT configuration: N-C; pair source set: screen_3
CG17776 = conditions: MAPPIT configuration: N-N; pair source set: Lit-BS-16
CG16904 = conditions: MAPPIT configuration: N-N; pair source set: Curagen_low_conf
CG2865 = conditions: MAPPIT configuration: N-N; pair source set: Curagen_low_conf
Cul3 = conditions: pair source set: Lit-BM-16
puc = conditions: pair source set: Lit-BM-16
spir = conditions: MAPPIT configuration: N-N; pair source set: Curagen_low_conf
CG17162 = conditions: MAPPIT configuration: N-C
CG17217 = conditions: MAPPIT configuration: N-N; pair source set: Finley_Y2H
PIG-T = conditions: MAPPIT configuration: N-N; pair source set: DPIM
Prosalpha6T = conditions: pair source set: Lit-BM-16
Prosbeta3 = conditions: MAPPIT configuration: N-C; pair source set: Lit-BM-16
Rpt2 = conditions: pair source set: Lit-BM-16
Rpt4 = conditions: pair source set: Lit-BM-16
CG17224 = conditions: MAPPIT configuration: N-N; pair source set: Finley_Y2H
CG17598 = conditions: MAPPIT configuration: N-N; pair source set: Lit-BM-16
CG17770 = conditions: pair source set: RRS
CG1789 = conditions: MAPPIT configuration: N-N; pair source set: Finley_Y2H
Mnt = conditions: pair source set: Lit-BM-16
CG17991 = conditions: MAPPIT configuration: N-C; pair source set: screen_3
sina = conditions: MAPPIT configuration: N-N; pair source set: screen_2
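Further: HEK293T cells with Epo stimulation, STAT-responsive firefly luciferase reporter, fold induction versus unstimulated cells divided by the larger fold induction of two negative controls lacking either bait or prey.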

B1: CG3817 (protein)
chain: MALLTEKRVKKTHAPASDSSPEESDSEGSQNSASEAEGNAGWADSIQKVLKTTKPKTQKKTVLARAKKSQAAVRFQKDAANKKPGFDFEIEKADVKEEDEGDNHEDEKPQASALDATLTKQQRKNVPLQLRVKPSFRDMERERTLRKVATRGVVQFFNAVRIQQKDLQQQLEEAGPLDSRQDAVLNNINKRKFLDVLMSGKRAKSTPVDNAVKKEEQETDDDDEDKGSSGKKKSEWSVLREDFMTNKKIKHWDEEDDDEEGHNDEADDSDYDDGEE
For B1, the MAPPIT interaction score (CG15529) was 1.02 (inactive).

B2: Yp3 (protein)
chain: MMSLRICLLATCLLVAAHASKDASNDRLKPTKWLTATELENVPSLNDITWERLENQPLEQGAKVIEKIYHVGQIKHDLTPSFVPSPSNVPVWIIKSNGQKVECKLNNYVETAKAQPGFGEDEVTIVLTGLPKTSPAQQKAMRRLIQAYVQKYNLQQLQKNAQEQQQQLKSSDYDYTSSEEAADQWKSAKAASGDLIIIDLGSTLTNFKRYAMLDVLNTGAMIGQTLIDLTNKGVPQEIIHLIGQGISAHVAGAAGNKYTAQTGHKLRRITGLDPAKVLSKRPQILGGLSRGDADFVDAIHTSTFAMGTPIRCGDVDFYPNGPSTGVPGSENVIEAVARATRYFAESVRPGSERNFPAVPANSLKQYKEQDGFGKRAYMGLQIDYDLRGDYILEVNAKSPFGQRSPAHKQAAYHGMHHAQN
For B2, the MAPPIT interaction score (CG15576) was 0.532 (inactive).

B3: Nedd8 (protein)
chain: MLIKVKTLTGKEIEIDIEPTDKVDRIKERVEEKEGIPPQQQRLIFSGKQMNDDKTAADYKVQGGSVLHLVLALRGGDSILTPCV
For B3, the MAPPIT interaction score (CG15576) was 1.7 (inactive).

B4: REPTOR-BP (protein)
chain: MADMEIQSNKMSITEETQVQTRKECGKRGRKPGRKTSTEKLDMKAKLERSRQSARECRARKKLRYQYLEELVADREKAVVALRTELERLIQWNNQLSESNTPTNNDQLLQELGILKQE
B4 was tested, and the MAPPIT interaction score (CG15728) was 1.49 (inactive) and the MAPPIT interaction score (CG17776) was -0.21 (inactive).

B5: rdx (protein)
chain: MFEPYVKIKKKRSVNEIYENENLEQQQHHLQQQQQQPATSDNCCCENGEPQNAPEVATATVAATSVAATSAAATVATGAAASSSSSGNCSRLQQLISTPPVLLRRSSLQQQQHQQQQHHPHTPAATATPPQQQQQQQAAPSVLQQHLGHLNYESGATAAAAATAAAAAATVATSRSGSATLAQHLATPSNILQAAFGSSNLQHILTRSAPSPSSSAISSNNCSSACAGNTHYNGGNSNSGSSSSNSNHHSNSIIASRLFGAASSSSSSSSSSASASSSSVAASSSSSSHHLHSHHSALTNSITNRINQSIRRHLNQQQHHHPLSASSSSASASPSASTSSSSSYQQSSVQQQHYNCAHPAQQQQHHHHHHSSSSSSSSSSSSSHHHHNSSSSSNSNNQQQPQQSPLCLVLLVKCPNSKEFCNAAANFCDKRLPVNECQASQTARVTSNLHASSSTMAVSRVPSPPLPEVNTPVAENWCYTQVKVVKFSYMWTINNFSFCREEMGEVLKSSTFSAGANDKLKWCLRVNPKGLDEESKDYLSLYLLLVSCNKSEVRAKFKFSILNAKREETKAMESQRAYRFVQGKDWGFKKFIRRDFLLDEANGLLPEDKLTIFCEVSVVADSVNISGQSNIVQFKVPECKLSEDLGNLFDNEKFSDVTLSVGGREFQAHKAILAARSDVFAAMFEHEMEERKLNRVAITDVDHEVLKEMLRFIYTGKAPNLEKMADDLLAAADKYALEKLKVMCEEALCVNLSVETAAETLILADLHSADQLKAQTIDFINTHATDVMETSGWQNMITTHSHLIAEAFRALATQQIPPIGPPRKRVKMS
With B5 the MAPPIT interaction score (CG16904) was -0.125 (inactive), the MAPPIT interaction score (CG2865) was -0.131 (inactive) and the MAPPIT interaction score (Cul3; MAPPIT configuration: N-C) was 1.12 (inactive). For the same binder, the MAPPIT interaction score (Cul3; MAPPIT configuration: N-N) was 0.911 (inactive), the MAPPIT interaction score (puc; MAPPIT configuration: N-C) was 0.404 (inactive) and the MAPPIT interaction score (puc; MAPPIT configuration: N-N) was 0.467 (inactive). The MAPPIT interaction score (spir) was 0.125 (inactive).

B6: p38c (protein)
chain: MPEFVRVAINESLWEFPDIYEFVRFLGGGSFGQVAKVRLRGTENYFAMKRLMRPFEREEDAKGTYREIRLLKHMNHRNVISLLNVFHPPAHNMMEFQQVYLVTHLMDADLHRYSRSKRMSDQEIRIILYQILRGLKYIHSAGVVHRDLKPCNIAVNGNSEVRILDFGLSRMCADKMTDHVGTMWYLAPEIIFLRGQYTKAIDVWSVGCILAELITDRVLFRGENYVSQIRCLINIMGTPTREFITGISMERSRNYLEGYPLRQRCDFHHLFMGYDVQAIDLMEKMLEMVPEKRITAAEAMLHPYLRDLIEPHHHAEDTAPVYDQNFENMVLPVKCWKELVSHEIRNFRPDQLDLHF
In the case of B6, the MAPPIT interaction score (CG17162; pair source set: screen_3) is reported as 0.769 (inactive).

B7: B-H1 (protein)
chain: MKDSMSILTQTPSEPNAAHPQLHHHLSTLQQQHHQHHLHYGLQPPAVAHSIHSTTTMSSGGSTTTASGIGKPNRSRFMINDILAGSAAAAFYKQQQHHQQLHHHNNNNNSGSSGGSSPAHSNNNNNINGDNCEASNVAGVGVLPSALHHPQPHPPTHPHTHPHALMHPHGKLGHFPPTAGGNGLNVAQYAAAMQQHYAAAAAAAAARNNAAAAAAAAAAAAAAGVAAPPVDGGVDGGVGLAPPAGGDLDDSSDYHEENEDCDSGNMDDHSVCSNGGKDDDGNSVKSGSTSDMSGLSKKQRKARTAFTDHQLQTLEKSFERQKYLSVQERQELAHKLDLSDCQVKTWYQNRRTKWKRQTAVGLELLAEAGNFAAFQRLYGGSPYLGAWPYAAAAGAAHGATPHTNIDIYYRQAAAAAAMQKPLPYNLYAGVPSVGVGVGVGVGPAPFSHLSASSSLSSLSSYYQSAAAAASAANPGGPHPVAPPPSVGGGSPPSGLVKPIPAHSASASPPPRPPSTPSPTLNPGSPPGRSVDSCSQSDDEDQIQV
For B7, the MAPPIT interaction score (CG17162; pair source set: screen_4) was 4.06 (active).

B8: TrxT (protein)
chain: MVYPVRNKDDLDQQLILAEDKLVVIDFYADWCGPCKIIAPKLDELAHEYSDRVVVLKVNVDENEDITVEYNVNSMPTFVFIKGGNVLELFVGCNSDKLAKLMEKHAGVYTDEAADVKAVHIDGECIVDLTAESSESDNDNNNVNEVSAHDENAVLEH
For B8, the MAPPIT interaction score (CG17162; pair source set: screen_4) was 1.51 (inactive).

B9: Prosalpha2 (protein)
chain: MATERYSFSLTTFSPSGKLVQLEYALAAVSGGAPSVGIIASNGVVIATENKHKSPLYEQHSVHRVEMIYNHIGMVYSGMGPDYRLLVKQARKIAQTYYLTYKEPIPVSQLVQRVATLMQEYTQSGGVRPFGVSLLICGWDNDRPYLYQSDPSGAYFAWKATAMGKNAVNGKTFLEKRYSEDLELDDAVHTAILTLKEGFEGKMTADNIEIGICDQNGFQRLDPASIKDYLASIP
B9 was tested, and the MAPPIT interaction score (CG17217) was 1.84 (inactive), the MAPPIT interaction score (PIG-T) was 0.383 (inactive) and the MAPPIT interaction score (Prosalpha6T; MAPPIT configuration: N-C) was 2.29 (inactive). For the same binder, the MAPPIT interaction score (Prosalpha6T; MAPPIT configuration: N-N) was -0.206 (inactive), the MAPPIT interaction score (Prosbeta3) was 1.69 (inactive) and the MAPPIT interaction score (Rpt2; MAPPIT configuration: N-C) was -1.15 (inactive). For the same binder, the MAPPIT interaction score (Rpt2; MAPPIT configuration: N-N) was 0.523 (inactive), the MAPPIT interaction score (Rpt4; MAPPIT configuration: N-C) was 0.723 (inactive) and the MAPPIT interaction score (Rpt4; MAPPIT configuration: N-N) was -0.155 (inactive).

B10: Ddc (protein)
chain: MSHIPISNTIPTKQTDGNGKANISPDKLDPKVSIDMEAPEFKDFAKTMVDFIAEYLENIRERRVLPEVKPGYLKPLIPDAAPEKPEKWQDVMQDIERVIMPGVTHWHSPKFHAYFPTANSYPAIVADMLSGAIACIGFTWIASPACTELEVVMMDWLGKMLELPAEFLACSGGKGGGVIQGTASESTLVALLGAKAKKLKEVKELHPEWDEHTILGKLVGYCSDQAHSSVERAGLLGGVKLRSVQSENHRMRGAALEKAIEQDVAEGLIPFYAVVTLGTTNSCAFDYLDECGPVGNKHNLWIHVDAAYAGSAFICPEYRHLMKGIESADSFNFNPHKWMLVNFDCSAMWLKDPSWVVNAFNVDPLYLKHDMQGSAPDYRHWQIPLGRRFRALKLWFVLRLYGVENLQAHIRRHCNFAKQFGDLCVADSRFELAAEINMGLVCFRLKGSNERNEALLKRINGRGHIHLVPAKIKDVYFLRMAICSRFTQSEDMEYSWKEVSAAADEMEQEQ
In the case of B10, the MAPPIT interaction score (CG17224) is reported as 0.0861 (inactive).

B11: Rab2 (protein)
chain: MSYAYLFKYIIIGDTGVGKSCLLLQFTDKRFQPVHDLTIGVEFGARMITIDGKQIKLQIWDTAGQEAFRSITRSYYRGAAGALLVYDITRRETFNHLTTWLEDARQHSNSNMVIMLIGNKSDLDSRREVKKEEGEAFAREHGLVFMETSARTAANVEEAFINTAKEIYEKIQEGVFDINNEANGIKIGQQHSPTNPSLPGAGGAAGAANSGCC
B11 was tested, and the MAPPIT interaction score (CG17598) was 1.18 (inactive).

B12: Rtf1 (protein)
chain: MGKRRTQSLIDSNSSDSDSESETNLESDLMSLAKKRKKPQTAAKSSSRSDSDSDWANNKAGAPSSKKKKRQKPSRDSSSSESNWDDDSQDERQPARQSPAQTQQEHKPPEQASQPAQLSEQEEGEVSDSDSDKSKSNSSSSGSDSSSSSSSSDSEFDDGFDDDLMGDDEDRRRLNGLSEKERETEIYKRIEQREIMRTRWEIERKLKLARRGEKNQEKSKNKGERAKKKKEKREKKARKAREAQAPLPTQASTSTLLDVEPKPSNEVRSASPLSTPALNRDAASTSAAVASIMPDDAASSAGVSDYFDHKERSKERKKNVEANKTDDKRSNAMALLKAKREGKAKREEEEAKRMAEKDRDDDKEELDSVSGCKSAVKLKASEIYSDDSGSSDWDEEEKPAGKRSRSNSSKASSESEDEEKAPQRPVFITTREDLNKLRLSRYKMERFVNLPIFESTVLNCFVRISIGNNGQKPVYRVAEIVGVVETGKIYSLGTTRTNRGLRLKHGTQERVFRLEFISNQEFTENEFNKWNEVCQQSHVQMPTIDLIAIKQNDIKKALNYEFKDEDVDKIVEEKNRFRNRPTNYAMKKTCLMKERDAAMLRGDYDIAQDLGQQIDELENRASELDKRRSHTLNLISYINDRNRKKNVEDAEKAILEEARANKGLKISDPFTRRITQPRMGFKGAKKDEDDMQLAPLPPPPPGKKRPNEAGTSSASVRSTDSKDYSLYSLHDFDIDLDVPLPVNTNSVPKPASKPAETVSKRSLNLEDYKKKRGLI
B12 was tested, and the MAPPIT interaction score (CG17770; MAPPIT configuration: N-C) was 0.216 (inactive) and the MAPPIT interaction score (CG17770; MAPPIT configuration: N-N) was -0.281 (inactive).

B13: Max (protein)
chain: MSMSDDDRDIDIESDEDGDSDTGLGSSRHTNTANFTQAEKRAHHNALERRRRDHIKESFTNLREAVPTLKGEKASRAQILKKTTECIQTMRRKISENQKDIEEIKRQNNIIAKQIQALESSNGDQFSEFLSDEEVGSEEADDEDLDQDFSRRNKKMKTFHA
B13 was tested, and the MAPPIT interaction score (CG1789) was 0.0947 (inactive), the MAPPIT interaction score (Mnt; MAPPIT configuration: N-C) was 4.14 (active) and the MAPPIT interaction score (Mnt; MAPPIT configuration: N-N) was 5.94 (active).

B14: ben (protein)
chain: MSSLPRRIIKETQRLMQEPVPGINAIPDENNARYFHVIVTGPNDSPFEGGVFKLELFLPEDYPMSAPKVRFITKIYHPNIDRLGRICLDVLKDKWSPALQIRTILLSIQALLSAPNPDDPLANDVAELWKVNEAEAIRNAREWTQKYAVED
With B14 the MAPPIT interaction score (CG17991) was 0.127 (inactive) and the MAPPIT interaction score (sina) was 0.428 (inactive).
